For assay [1], the target named is Albumin (Bos taurus) (UniProt P02769). The assay is described as follows: bovine serum albumin binders on microarray, profiling panel, artefact control for SMM control protein annotation, biochemical, small-molecule microarray, Alexa647 label, 635/667 nm fluorescence (AID 1118).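 Further: score merges 667 nm emission intensity and signal-to-noise per printed compound spot.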 Conditions: BSA-A647 binding, fluorescence 635 nm, higher = more signal.
Assay [2] in a line: small-molecule microarray binders of probe aXIP, primary screen, biochemical, NeuroSMM set, 635/667 nm fluorescence (AID 1119).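 Further: probe is the protein aXip251-270 applied at 1 µg/mL to compound-printed slides; binding of probe to printed compounds measured as 667 nm fluorescence plus signal to noise.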 Particulars: higher = more signal, called active from +8 up or from −8 down.
Assay [3] is described as follows: small-molecule binders of probe aNOTCH3, primary screen, biochemical, small-molecule microarray, 635/667 nm fluorescence (AID 1120).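 Further: probe is a biotin-tagged antibody raised against NOTCH3 rather than NOTCH3 protein; score merges spot fluorescence near 667 nm with spot signal to noise.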 Particulars: higher = more signal.
A short description of assay [4]: small-molecule binders of probe aNOTCH2, primary screen, biochemical, small-molecule microarray, 635/667 nm fluorescence (AID 1121).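 Further: score merges feature fluorescence read at 667 nm with its signal to noise.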 Conditions: higher = more signal.
The target in assay [5] is Carbonic anhydrase 2 (Homo sapiens) (UniProt P00918). The assay is described as follows: CAII small-molecule binders, profiling panel, biochemical, small-molecule microarray, Alexa647-labelled CAII (AID 1122). Conditions: CAII-A647 binding fluorescence, higher = more signal.
The nature of assay [6]: COS7 lysate on small-molecule microarray, probe aHis, 635 nm (AID 1123).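 Further: z-score combines 667nm fluorescence intensity with signal-to-noise per printed compound spot.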 Particulars: COS7 cell lysate, fluorescence, higher = more signal.
Assay [7] in a line: compound binding in COS7 lysate, probe aLAP1, primary screen, cell lysate, small-molecule microarray (AID 1124).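 Further: lysate comes from COS7 cells expressing LAP1 and is applied at 0.3 µg/mL; score merges spot fluorescence near 667 nm with signal-to-noise over triplicate slides.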 Conditions: probe aLAP1, fluorescence, higher = more signal.
Assay [8] has as its system Sam68 (KHDRBS1). The assay is described as follows: Sam68 small-molecule binders, primary screen, biochemical, small-molecule microarray, 635 nm fluorescence (AID 1125).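 Further: score merges 667 nm channel intensity with signal to noise over triplicate slides.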 Conditions: small-molecule microarray binding, higher = more signal.
Assay [9] deals with Chordin-like protein 2 (CHRDL2). The assay is described as follows: CHRDL2 small-molecule binders, primary screen, biochemical, small-molecule microarray, 635 nm fluorescence (AID 1126).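 Further: printed compound slides probed with Chrdl2 protein at 4 µg/mL for 1 h at 4 C; score merges 667 nm emission intensity with signal to noise over three replicate slides.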 Particulars: small-molecule microarray binding, fluorescence 635 nm; higher = more signal.
Assay [10] has as its target Concanavalin-A (Canavalia ensiformis) (UniProt P02866). The assay can be described thus: ConA small-molecule binders, primary screen, artefact control for SMM control protein annotation, biochemical, small-molecule microarray, Alexa647 label, 635 nm (AID 1127).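 Further: z combines 667 nm emission intensity with signal-to-noise across three replicate slides.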 Particulars: ConA-A647 binding fluorescence, higher = more signal.

The source made the active and inactive calls.

Sequence of Concanavalin-A (Canavalia ensiformis) (P02866 whole entry, looked up): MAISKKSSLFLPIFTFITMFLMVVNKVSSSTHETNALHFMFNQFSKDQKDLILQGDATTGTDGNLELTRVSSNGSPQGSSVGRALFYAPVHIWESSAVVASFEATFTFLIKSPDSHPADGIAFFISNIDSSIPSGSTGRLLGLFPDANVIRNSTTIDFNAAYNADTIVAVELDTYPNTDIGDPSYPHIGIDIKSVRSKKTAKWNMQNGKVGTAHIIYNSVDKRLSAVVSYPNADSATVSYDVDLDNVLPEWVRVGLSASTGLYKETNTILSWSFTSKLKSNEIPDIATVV
Sequence of Albumin (Bos taurus) (P02769 whole entry, looked up): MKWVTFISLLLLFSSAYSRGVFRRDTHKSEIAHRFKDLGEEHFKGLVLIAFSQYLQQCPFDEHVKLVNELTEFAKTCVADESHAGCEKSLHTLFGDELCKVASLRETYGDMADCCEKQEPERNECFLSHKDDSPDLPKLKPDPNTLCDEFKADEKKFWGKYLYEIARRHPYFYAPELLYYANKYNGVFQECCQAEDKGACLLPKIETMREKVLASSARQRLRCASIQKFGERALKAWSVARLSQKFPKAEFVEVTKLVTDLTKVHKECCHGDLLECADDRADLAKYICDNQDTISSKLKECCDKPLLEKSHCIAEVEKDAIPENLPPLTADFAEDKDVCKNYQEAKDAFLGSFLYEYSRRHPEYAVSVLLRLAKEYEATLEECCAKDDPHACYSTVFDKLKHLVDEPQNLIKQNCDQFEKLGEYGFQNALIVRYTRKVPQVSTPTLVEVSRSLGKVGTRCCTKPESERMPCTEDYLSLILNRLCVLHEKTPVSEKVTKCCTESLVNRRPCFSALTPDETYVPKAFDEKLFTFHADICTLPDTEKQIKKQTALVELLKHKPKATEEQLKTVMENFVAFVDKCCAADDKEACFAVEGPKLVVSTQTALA

As for `CN(C)CCCC[C@@H]1NC(=O)[C@H]2C[C@@H](C(=O)O)[C@@H](c3cccc(OCCO)c3)N2C1=O`, the composite z-score in assay [1] is -0.468; in [3], 0.601; in assay [4], 0.124; in [5] it was 0.816; in assay [6], 0.699; in assay [7] it was 0.0206. Besides, the composite z-score in assay [8] was 0.524; in assay [9], 0.941; in assay [10], 0.931. Besides, the composite Z-score in assay [2] was 0.666 (inactive).

Consider `COCCOC(=O)N1C(=O)[C@@]2(c3cc(C#CCCO)ccc31)[C@H](C(=O)N1CCN(c3ncccn3)CC1)[C@H]1C(=O)O[C@H](c3ccccc3)[C@H](c3ccccc3)N1[C@@H]2c1ccc(O)cc1`, for which the composite z-score is 0.506 in assay [1]; -0.236 in assay [3]; -0.245 in [4]; 0.244 in [5]; 1.4 in [6]; 0.298 in [7]. The composite z-score in assay [8] was 1.29; in [9], 0.182; in assay [10] it was 0.983. The composite Z-score in assay [2] was 0.168 (inactive).

For the compound `C[N+](C)(C)CCCC[C@@H]1NC(=O)[C@H]2C[C@@H](C(=O)NCCCCCNC(=O)CS)[C@@H](c3ccc(O)cc3)N2C1=O`, the composite z-score in [1] is 0.896; in assay [3], -0.154; in assay [4], -0.158; in assay [5], 0.678; in assay [6], 1.45; in [7], 0.361. In addition, the composite z-score in assay [8] came out at 0.616; in assay [9] it was 0.268; in assay [10] it was 0.997. In addition, the composite Z-score in [2] was 0.325 (inactive).

Regarding `O=C1O[C@H](c2ccccc2)[C@H](c2ccccc2)N2[C@H]1[C@@H](C(=O)N1CCN(c3ncccn3)CC1)[C@]1(C(=O)Nc3ccccc31)[C@H]2c1ccc(O)cc1`, the composite z-score in [1] is 0.753; in [3] it was -0.0932; in assay [4], -0.0438; in assay [5], 0.672; in [6], 2.48; in assay [7], 0.445. In addition, the figures for the composite z-score in assay [8], in [9] and in assay [10] were 1.29, -0.0771 and 1.16, respectively. The composite Z-score in assay [2] was 0.56 (inactive).

As for `CCC[C@@H]1[C@@H](Sc2ccccc2)[C@@H](C(=O)O)[C@H](c2ccc(C)cc2)N1S(=O)(=O)c1ccc(C)cc1`, the composite z-score in [1] is 0.771; in assay [3], 0.322; in assay [4] it was -0.0794; in assay [5], 0.594; in assay [6], 2.65; in [7], 1.39. In addition, the composite z-score in assay [8] is 1.33; in assay [9], -0.432; in assay [10] it was 1.23. Further, the composite Z-score in [2] was 0.398 (inactive).

As to `CC(=O)c1ccc(C(O)C2C=CC3C(=O)NC(=O)C3N2Nc2ccc(Cl)cc2Cl)cc1` (stereo not given), the composite z-score is 0.843 in assay [1]; -0.0151 in [3]; -0.0097 in [4]; 0.759 in assay [5]; 2.15 in [6]; -0.227 in assay [7]. Further, the composite z-score in [8] was -0.0077; in assay [9] it was 0.0823; in assay [10] it was -0.185. Further, in assay [2], the composite Z-score is 0.0186 (inactive).

On to `[N-]=[N+]=NCc1ccccc1C[C@]1(C(=O)O)COC(c2ccc(OCCCO)cc2)=N1`, for which the composite z-score in [1] was 0.748; in assay [3] it was -0.0525; in assay [4], -0.14; in assay [5], 0.805; in assay [6], -0.0577; in [7] it was -0.369. For the same compound, the composite z-score in [8] was -0.91; in assay [9] it was -2.26; in assay [10], -0.927. Besides, the composite Z-score in assay [2] is -0.496 (inactive).

Consider `O=c1cccc(-c2ccccc2C(F)(F)F)o1`, for which the composite z-score in assay [1] is 0.747; in assay [3], 0.583; in assay [4], 0.581; in assay [5], 0.354; in assay [6], 0.491; in assay [7], -0.148. Moreover, the composite z-score in assay [8] was -0.519; in assay [9], -0.223; in [10], -0.407. Besides, the composite Z-score in [2] was 0.3 (inactive).

On to `O=C1O[C@@H](c2ccccc2)[C@@H](c2ccccc2)N2[C@@H](c3ccc(OCCO)cc3)[C@]3(C(=O)Nc4ccc(C#CCCO)cc43)[C@@H](C(=O)Nc3nc4ccccc4s3)[C@H]12`, for which the composite z-score in assay [1] was 0.844; in [3], 0.289; in [4] it was -0.148; in assay [5], 0.458; in assay [6], 1.48; in assay [7], 0.426. Also, the composite z-score in [8] came to 1.3; in assay [9], 0.324; in assay [10] it was 1.09. The composite Z-score in [2] was 1.09 (inactive).

In the case of `C[C@]1(C(=O)NCC(F)(F)F)c2ccccc2C(=O)N(Cc2ccc(OC(F)(F)F)cc2)[C@H]1c1ccc(CO)cc1`, the composite z-score was 0.499 in [1]; -0.179 in assay [3]; -0.171 in [4]; 0.481 in [5]; 0.751 in [6]; 0.0891 in assay [7]. Besides, the composite z-score in [8] is 0.185; in [9] it was -0.0339; in assay [10] it was 0.422. In addition, the composite Z-score in assay [2] is -0.568 (inactive).

As to `CN1C(=O)[C@]2(CCC(=O)OC(C)(C)C)N=C(c3ccc(OCCCO)cc3)O[C@@H]2c2ccccc21`, the composite z-score in assay [1] was 0.272; in [3], -0.117; in [4], -0.12; in assay [5] it was 0.709; in [6] it was 2.69; in [7] it was -0.313. The composite z-score in assay [8] is 1.28; in [9] it was 0.149; in assay [10] it was 1.12. Moreover, the composite Z-score in assay [2] is 0.0786 (inactive).

`CC(C)c1ccc(NN2C(C(O)C(C)C)C=CC3C(=O)N(c4ccccc4)C(=O)C32)cc1` (stereo not given): the composite z-score in assay [1] was 1.07; in assay [3], 0.761; in assay [4] it was 0.353; in [5], 0.615; in assay [6], 2.89; in [7], 1.43. In addition, the composite z-score was 1.31 in assay [8], -0.256 in assay [9] and 1.2 in assay [10]. Also, in assay [2], the composite Z-score is 0.349 (inactive).

On to `CC(C)C[C@@H]1NC(=O)[C@H]2C[C@@H](C(=O)NCCCCCNC(=O)CS)[C@@H](c3ccc(O)cc3)N2C1=O`, for which the composite z-score is -0.796 in assay [1]; -0.171 in assay [3]; -0.144 in [4]; 0.414 in assay [5]; 2.08 in assay [6]; 0.873 in assay [7]. Besides, the composite z-score in [8] stood at 1.31; in [9], 0.795; in [10], 0.885. Moreover, the composite Z-score in assay [2] was 0.0136 (inactive).

In the case of `CC(C)C[C@@H]1NC(=O)[C@@H]2C[C@H](C(=O)NCCCC[N+](C)(C)C)[C@H](c3ccc(O)cc3)N2C1=O`, the composite z-score in [1] was -0.857; in assay [3], -0.0866; in [4], -0.153; in assay [5], 0.705; in assay [6], 0.83; in assay [7] it was 0.678. Further, the results for the composite z-score in assay [8], in assay [9] and in assay [10] were 1.09, 1.37 and 1.02, respectively. The composite Z-score in [2] is 0.541 (inactive).

In the case of `C=CCC(OC(C)=O)[C@@H]1[C@@H](N(Cc2ccc(-c3cccc(C(F)(F)F)c3)o2)C(=O)Cc2ccc(F)cc2)c2cc(OCCCO)ccc2N1C(=O)c1ccc2ccccc2n1` (stereo not given in full), the composite z-score was 0.671 in [1]; 0.228 in assay [3]; -0.0664 in [4]; -0.0261 in [5]; 0.27 in assay [6]; -0.0949 in [7]. Moreover, the composite z-score in assay [8] is 0.388; in assay [9] it was 0.353; in assay [10] it was -2.02. Moreover, the composite Z-score in [2] was 0.272 (inactive).

As to `CO[C@H]1O[C@H](CO)[C@@H](OC(=O)Nc2ccc(C(F)(F)F)cc2)[C@H](OC(=O)Nc2ccccc2-c2ccccc2)[C@@H]1OC(=O)Nc1ccccc1-c1ccccc1`, the composite z-score in [1] is 0.816; in [3], 0.387; in assay [4], -0.0496; in assay [5] it was 0.647; in assay [6], 2.21; in assay [7], 0.818. Further, the composite z-score in assay [8] is 1.29; in assay [9] it was 0.102; in assay [10], 1.15. Further, the composite Z-score in assay [2] is 0.0336 (inactive).

For the origin of these results see PubChem BioAssay.
